Screens deposited in PubChem by National Center for Advancing Translational Sciences (NCATS).
In the library only some 9.2% were active in any assay of this set; here they are far more common.
ELG1 repair inh = qHTS screen for small molecules that inhibit ELG1-dependent DNA repair in human embryonic kidney (HEK293T) cells expressing luciferase-tagged ELG1. AID 504467, 2011. Potency, µM (series often up to 46.1 µM), for inactives: top-dose activity change, negative = inhibition, hits mostly inhibitors. HEK293T ELG1-luciferase reporter, luminescence, 16 h; DNA damage induced by 5-fluorouridine. actives 2.3% (n = 330,000); also: % is scaled to controls: 0 for no effect and ±100 for the full control effect; nearly all actives have a fitted effect of over 55% in size
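HEK293T cells expressing luciferase-tagged ELG1 (2,000/well) received 5-Fluorouridine plus compound or DMSO for 16 hr at 37 °C. Luciferase was read by ONE-Glo luminescence after 30 min at room temperature.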
ELG1 genotox = qHTS screen for small molecules that induce genotoxicity in human embryonic kidney (HEK293T) cells expressing luciferase-tagged ELG1; HEK293T ELG1-luciferase reporter, luminescence, 16 h; Potency, µM (series often up to 46 µM), inactives show at the top dose activity change, positive = activation, hits mostly activators; actives 1.3% (n = 330,000); also: % of control where 0% means no effect; nearly all actives have a fitted effect of over 60% in size
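Reporter readout depends on ELG1 protein level, which increases with genetic stress. After 16 hr compound exposure at 37 °C, luciferase activity was quantified using ONE-Glo.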
NPC1 prom act = qHTS Assay for NPC1 Promoter Activators; Huh7 NPC1 promoter luciferase reporter, 24 h; Potency, µM (highest dose often 9.22 µM), inactives show at the top dose activation, most hits filed as activators; actives 2.4% (n = 320,000); AID 485313, 2010; also: % of control where 0% means no effect; nearly all actives have a fitted effect of over 60% in size
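Cells: Huh7 expressing luciferase under the NPC1 promoter, 1500/well. Seeded 2 h, compound added, incubated 24 h at 37 °C. Luciferase reagent, 10 min ambient, then luminescence.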
Rab9 prom act = qHTS Assay for Rab9 Promoter Activators | Huh7 Rab9 promoter-luciferase reporter, luminescence, 24 h | Potency, µM (titrated, usually from 9.22 µM), for the others: top-dose activation, negative = inhibition, usual class: activators | actives 2.8% (n = 320,000); also: % of control where 0% means no effect; nearly all actives have a fitted effect of over 60% in size
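Quantitative HTS format; Huh7 Rab9-luciferase reporter cells (1500/well) receive compound 2 h post-plating, incubate 24 h at 37 °C, then get luciferase reagent for 10 min before luminescence reading.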
FLuc counter = qHTS profiling assay for firefly luciferase inhibitor/activator using purifed enzyme and Km concentrations of substrates (counterscreen for miR-21 project). Luciferin 4-monooxygenase (Photinus pyralis), P08659. purified FLuc, Km substrates, luminescence inhibition. Potency, µM (titrated, usually from 57.5 µM), for the others: at the top dose activity change, negative = inhibition, most hits filed as inhibitors. actives 6.9% (n = 360,000);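 also: plate controls were vehicle for no effect and reference inhibitor for full effect; nearly all actives have a fitted effect of over 55% in size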
Target sequence (P08659 whole entry, looked up): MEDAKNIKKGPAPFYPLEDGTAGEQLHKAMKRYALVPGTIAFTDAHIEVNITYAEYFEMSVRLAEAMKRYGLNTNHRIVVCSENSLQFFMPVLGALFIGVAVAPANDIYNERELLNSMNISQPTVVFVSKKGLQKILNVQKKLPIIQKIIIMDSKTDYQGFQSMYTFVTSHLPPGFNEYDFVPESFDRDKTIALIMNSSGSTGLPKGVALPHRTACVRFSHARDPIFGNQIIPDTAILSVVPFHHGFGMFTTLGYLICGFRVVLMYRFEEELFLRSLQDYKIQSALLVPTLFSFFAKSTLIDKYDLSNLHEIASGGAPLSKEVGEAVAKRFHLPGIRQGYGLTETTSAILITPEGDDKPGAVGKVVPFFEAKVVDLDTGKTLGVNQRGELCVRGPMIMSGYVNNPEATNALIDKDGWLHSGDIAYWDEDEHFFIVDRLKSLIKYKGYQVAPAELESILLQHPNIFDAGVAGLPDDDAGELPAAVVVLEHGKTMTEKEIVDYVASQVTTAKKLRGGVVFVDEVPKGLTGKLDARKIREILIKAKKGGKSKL
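Biochemical qHTS of compounds, final roughly 60 µM downward over six points, against 10 nM purified firefly luciferase using Km concentrations of substrates (10 uM D-luciferin, 10 uM ATP) in Tris acetate pH 7.5 buffer; luminescence output.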
SMN2 splice enh = qHTS Assay for Enhancers of SMN2 Splice Variant Expression; HEK293 SMN2-luciferase splicing reporter, luminescence, 30-36 h; Potency, µM (highest dose often 46.1 µM), without a hit: top-dose activity change, positive = activation, most hits filed as activators; actives 2.8% (n = 210,000); AID 1458, 2008; also: % of control where 0% means no effect; nearly all actives have a fitted effect of over 55% in size
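HEK293 cells carry an SMN2 […]–luciferase reporter in which exon 7 inclusion puts luciferase in frame. Cells were plated 10-12 h before compound addition, then incubated 30-36 h at 37C. ONE-Glo luminescence was read; sodium butyrate at 4.5 mM final served as control.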
The depositor's hits bear a star; ? = inconclusive; · = no result given; [ ] = another dose, or the depositor's remark. Calls follow the shape of the dose curve; as a rule, active = well fitted curve in the direction sought with a large enough effect; inconclusive = small, poorly fitted or top-dose-only effect, or another doubt; inactive = no such curve, though single readings can be large; an effect the other way counts as inactive or inconclusive. Potency is read from the fitted curve at half-maximal effect.

SMILES	ELG1 repair inh	ELG1 genotox	NPC1 prom act	Rab9 prom act	FLuc counter	SMN2 splice enh
CN(C)C(=O)CSc1ncccc1-c1nc2ccccc2[nH]1	14%	0%	9%	9%	?	·
CCOCCCNC(=O)C(c1ccc(Cl)cc1)N(Cc1ccc2c(c1)OCO2)C(=O)c1ccc(NC(C)=O)cc1 (stereo unspecified)	·	·	·	·	6%	-5%
Cn1cccc1/C=C1\SC(=O)N(c2ccccc2)C1=O	?	?	2µM*	0.71µM*	2.4µM*	11µM*
Nc1c(-c2ccccc2)n[nH]c1-c1ccccc1	?	?	2.8µM*	?	-4%[2.3 µM]	13µM*
COC(=O)c1ccc(NC(=O)Nc2ccc(OC)cc2)cc1	9%	0%	8%	22%	-20%	19%
COc1cccc(-c2ccc3ncnc(NCc4cccc(C)c4)c3c2)c1	16µM*	-10%	-2%	-1%	5%	·
O=C(CCCC(=O)OCC(=O)c1ccc(Cl)cc1Cl)Nc1cc(C(F)(F)F)ccc1Cl	24%	0%	1%	-3%	3.8µM*	-2%
COc1ccc(/C=C(\C#N)C(=O)OCC(=O)NCc2ccc(Cl)cc2)cc1	-2%	-1%	1%	-1%	5%	1%
Cc1cc(C(=O)Nc2ccc(N3CCCCC3)cc2)no1	?	?	0.32µM*	0.28µM*	1.3µM*	·
CCOc1ccc(/C=C/C(=O)Oc2ccccc2)cc1	6%	5%	-4%	12%	1.5µM*	·
O=C(CSc1nnc(-c2ccccn2)o1)Nc1ccccc1Cl	?	?	?	0.56µM*	0%	·
CC(Cc1ccccc1)NC(=O)c1cc2ccccc2o1 (stereo unspecified)	?	?	3.2µM*	2.5µM*	?	·
CCOC(=O)c1ccc(NC(=O)Nc2ccc(OC)c(OC)c2)cc1	?	-13%	1%	-3%	?	-4%
COc1cc(NC(=O)c2ccnc(N)c2)cc(C(=O)Nc2cccc(C(F)(F)F)c2)c1	13%	0%	-8%	-3%	19µM*	·
Cc1cccc(NC2=C/C(=N/S(=O)(=O)c3cccs3)c3ccccc3C2=O)c1	4.1µM*	-10%	-42%	-35%	-21%	-94%
COc1ccc(/C=N/NC(=O)c2nonc2N)cc1OC	24%	7%	-4%	-4%	?	·
S=C(NC1CCCCC1)N1CCOCCOCCN(C(=S)NC2CCCCC2)CCOCCOCC1	18µM*	-11%	-11%	1%	3%	·
Cc1cccc(/C=C/C(=O)c2ccc(N3CCOCC3)cc2)c1	-10%	9%	-3%	0%	21µM*	-29%
CCc1nn2c(-c3ccco3)ccnc2c1-c1ccc(F)cc1	·	·	·	·	11µM*	-4%
O=C(CSCc1cc(=O)[nH][nH]1)Nc1ccc(F)cc1	9%	1%	-2%	-5%	-5%	·
CCOc1cccc(C(=O)NC(=S)Nc2cccc(NC(=O)c3ccccc3Cl)c2)c1	8.2µM*	-4%	-7%	-6%	?	-30%
CN(C(=O)C1CCOC1)c1nnc(-c2ccccn2)s1 (stereo unspecified)	?	21µM*	30%	?	15µM*	80%
COC(=O)C[C@H]1c2ccccc2C2=C(C[C@@H](C)[C@H]3C(=O)NC(=O)[C@@H]23)N1C(=O)OC	·	·	·	·	·	9%[9.22 µM]
Cc1csc2nc(COC(=O)c3ccc(Cl)c([N+](=O)[O-])c3)cc(=O)n12	10%	14%	-5%	-8%	0%	·
CCn1c(=O)c2sccc2n2c(CCC(=O)Nc3ccc(OC)cc3OC)nnc12	·	·	·	·	-1%	1%
SMILES	ELG1 repair inh	ELG1 genotox	NPC1 prom act	Rab9 prom act	FLuc counter	SMN2 splice enh
CCC(=O)Nc1nc2ccc3sc(C)nc3c2s1	5%	?	?	?	6.7µM*	15%
COc1ccc2cc(-c3cccnc3)ncc2c1	?	?	2.2µM*	?	3.8µM*	·
COc1ccccc1NC(=O)N1CCN(Cc2ccc3c(c2)OCO3)CC1	-2%	-1%	1%	0%	0%	·
Cc1ccc(S(=O)(=O)N(C)C)cc1NC(=O)COC(=O)/C=C/c1cnc2ccccc2n1	14%	27%	1%	7%	17µM*	8%
O=C1CN(c2ccccc2)C(=S)N1C(=O)c1ccc(Br)cc1	?	18µM*	2.2µM*	3.2µM*	12µM*	·
O=C(NCc1ccc(F)cc1)c1noc2c1CCCCC2	?	0%	1%	4%	-12%	-5%
CCN1C(=O)/C(=C/c2ccc(N3CCCC3)cc2)NC1=S	?	-3%	-3%	0%	19µM*	-18%
C=CCn1c(C)cc(C(=O)CN2NS(=O)(=O)c3ccccc3C2=O)c1C	?	21µM*	18%	?	1.7µM*	-15%
CCC(=O)N1N=C(c2ccc(C)o2)CC1c1ccc(N(C)C)cc1 (stereo unspecified)	0%	12%	13%	20%	?	27%
Fc1cccc2sc(Nc3nnc(-c4ccccc4)o3)nc12	?	?	2.5µM*	3.2µM*	3µM*	3.2µM*
CCOc1ccc(N2CC(NC(=O)C3CCCC3)CC2=O)cc1 (stereo unspecified)	·	·	·	·	-1%	·
CC/C=C\C/C=C\C/C=C\C/C=C\C/C=C\C/C=C\CCC(=O)NCCO	·	·	·	·	·	2%
COc1ccc(NC(=O)c2c(NCc3sccc3C)sc3c2CCCCC3)c(OC)c1	·	·	·	·	-17%	·
